An excerpt weighted towards active compounds, which were near 2.5% of everything screened.
MBD2 inh: blocks human MBD2 binding to methylated DNA; TR-FRET, MBD2 binding to methylated oligonucleotide; inhibition, % at 4.4 µM; 370,000 tested, 0.31% active; AID 686964; in the data active = inhibition above about 13%
Target sequence (Q9UBB5 whole entry, looked up): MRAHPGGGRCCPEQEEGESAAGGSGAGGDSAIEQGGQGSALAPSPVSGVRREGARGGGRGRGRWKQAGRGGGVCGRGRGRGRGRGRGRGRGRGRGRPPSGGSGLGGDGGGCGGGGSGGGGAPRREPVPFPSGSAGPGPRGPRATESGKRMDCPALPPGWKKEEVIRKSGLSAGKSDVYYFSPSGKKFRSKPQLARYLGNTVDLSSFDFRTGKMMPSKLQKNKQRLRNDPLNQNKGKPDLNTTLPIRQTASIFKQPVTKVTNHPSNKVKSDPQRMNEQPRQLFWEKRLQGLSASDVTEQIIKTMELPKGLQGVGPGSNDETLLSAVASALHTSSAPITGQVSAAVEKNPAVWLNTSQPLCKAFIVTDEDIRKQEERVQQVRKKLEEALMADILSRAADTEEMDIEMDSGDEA
UHRF1 MBD2 ctr: UHRF1 methyl-DNA binding inhibition. Q96T88. UHRF1 binding to methylated oligo, TR-FRET. inhibition, % at 4.4 µM. 370,000 tested, 0.75% active. AID 687016; in the data active = inhibition above about 21%;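 also: UHRF1 SRA domain binding a hemimethylated CpG hairpin DNA probe; 0% = median of test compound wells and 100% = reference inhibitor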
LEDGF integ inh: blocks HIV-1 LEDGF/p75-dependent DNA integration. 370,000 tested, 0.64% active. TR-FRET IN-LEDGF/p75 DNA integration, Eu/Cy5. AID 743269. inhibition, % at 3.7 µM;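 active = inhibition above the screen-wide mean plus 3 SD, cut at about 13% in these data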;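 also: signal is the Cy5 over europium emission ratio at 671 and 618 nm; 0% = plate median of compound wells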
PRMT1 FP inh: blocks human protein arginine methyltransferase 1; Q99873; 370,000 tested, 1.3% active; recombinant PRMT1, activity-based probe fluorescence polarization; AID 652257; inhibition, % at 2.79 µM;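 active = inhibition above about 21% made by adding two undisclosed values, limit read from the data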
* = called active by the depositor.

SMILES	MBD2 inh	UHRF1 MBD2 ctr	LEDGF integ inh	PRMT1 FP inh
N=C1/C(=C/c2ccc(-c3cccc(C(=O)O)c3)o2)C(=O)N=C2SC=C(c3ccccc3)N12	7	5	24*	18
CC1(C(=O)NS(=O)(=O)C2CC2)CCCN(C(=O)COc2ccc(Cl)cc2Cl)C1 (stereo not given)	3	-2	0	-1
Cc1ccc(S(=O)(=O)NC(=O)NC2=NC(C)(C)N(c3ccc(Cl)c(Cl)c3)C(N)=N2)cc1	0	-1	-4	0
O=C(Nc1cccnc1)NC1CCCCC1	3	25*	0	-5
CCOc1ccc(N2C(=O)C(Cl)=C(Nc3ccccc3O)C2=O)cc1	-4	-3	-1	22*
Cc1ccc(C)c(N2CCN(c3ccc4cc(S(=O)(=O)N5CCCCC5)ccc4n3)CC2)c1	2	19	0	5
O=C(Cn1ncc2c1-c1ccccc1OC2)N1CCN(Cc2ccccc2)CC1	11	27*	2	-3
O=C(CN1C(=O)C2C3C=CC(C3)C2C1=O)OCC(=O)c1ccc(Cl)cc1 (stereo not given)	1	-1	-4	-4
Clc1ccc([C@H]2OC[C@@]3(CNCc4ccccc4)CS[C@H](c4ccc(Cl)cc4)N23)cc1	-3	1	-2	1
COc1ccccc1NC1=C(Cl)C(=O)N(c2ccccc2)C1=O	-1	3	-1	12
Nc1ccn([C@@H]2O[C@H](C(=O)N[C@H](Cc3ccccc3)C(=O)Nc3ccc4scnc4c3)[C@@H](O)[C@H]2O)c(=O)n1	-3	1	0	21*
CCCCNC(=O)C[C@H]1C[C@@]2(C(=O)OC)C(=C[C@H](C(C)C)O[C@@H]2C2CC2)N(Cc2ccccc2)C1=O	4	24*	-2	-1
CCOc1ccc(NC(=O)N2CCC(C(=O)c3ccc(F)cc3)CC2)cc1	8	21*	-1	0
COCC(C)n1c(C)cc(C(=O)COC(=O)CCc2nc3ccccc3c(=O)[nH]2)c1C (stereo not given)	1	26*	0	-1
Cc1ccc(CNC(=O)C(CC(C)C)OC(=O)c2ccco2)cc1 (stereo not given)	1	3	5	4
COc1ccc(/C=C2/SC(c3ccc(C)cc3)=NC2=O)cc1OC	1	-6	-2	24*
c1ccc(Nc2nc(-c3ccccn3)cs2)cc1	-6	1	10	-1
CC(C)OC(=O)c1cccnc1N1CCN(c2ccc(F)cc2)CC1	8	23*	2	-1
COc1ccc(/C=C2\SC(=S)N(CC(=O)OCC(=O)Nc3ccc(C)cc3Cl)C2=O)cc1	4	7	-1	21*
O=C(C[C@@H]1C[C@@H]2c3cc(NC(=O)C4CCC4)ccc3O[C@@H]2[C@@H](CO)O1)NCc1ccc(Cl)cc1	5	5	2	-1
O=C1CCCC2=C1Sc1ccc(Cl)cc1N2	-13	-11	-6	9
COC(=O)c1c(NC(=O)C2CCCCC2)sc2c1CC(C)(C)NC2(C)C	0	-2	-1	-4
COC(=O)c1ccc2nc(-c3ccc(OC)c(OC)c3)c(Cc3ccccc3C(F)(F)F)n2c1	5	24*	2	0
Cc1ccc(S(=O)(=O)Nc2cccc3cccnc23)cc1	-1	0	-27	-1
COc1ccc(NC(=S)Nc2ncccc2C)c(OC)c1	-4	25*	2	2
SMILES	MBD2 inh	UHRF1 MBD2 ctr	LEDGF integ inh	PRMT1 FP inh
COC(=O)c1c(C(=O)OC)c(-c2ccc(C)cc2)n2c1CS(=O)(=O)C2	-1	1	-1	1
CCCCCCN1CCN(C2CN(Cc3cn(Cc4cc(C)cc(C)c4)nn3)S(=O)(=O)C2)CC1 (stereo not given)	4	23*	-3	6
CCn1cc(C(=O)NCCCN2CCCC(C)C2)c(=O)c2cc(S(=O)(=O)N3CCOCC3)ccc21 (stereo not given)	6	6	2	-3
CCOC(=O)C1=C(CSc2nc(CC)c(C)cc2C#N)OC(N)=C(C#N)C1c1ccc(OC)cc1 (stereo not given)	0	-4	4	21*
CCOc1ccccc1/C=C/c1onc(C)c1S(=O)(=O)N1CCC(C(=O)N(CC)CC)CC1	13*	16	-1	7
Cc1ccc(OCC(=O)c2cc(C)c(C)cc2C)c([N+](=O)[O-])n1	0	-6	3	24*
CCCCc1nc(Cl)c(C#N)c2c1CCCC2	0	38*	-3	-3
COc1ccc(/C=C/C(=O)c2ccc(OC)cc2OC)cc1	-5	-2	3	0
CN(C)c1ccc(N=Nc2ccc(C(=O)O)cc2)cc1	0	29*	3	2
COC(=O)c1ccc(CNC(=O)c2cc(S(=O)(=O)NCc3ccccc3)ccc2C)cc1	-2	0	2	-5
O=C(CSc1nncc(=O)[nH]1)Nc1cccc([N+](=O)[O-])c1	-6	-2	-1	33*
Cc1cccnc1CNC(=O)C1(C)CCCN1CC(C)C (stereo not given)	-8	-2	-1	0
Cc1ccc(C(=O)NCCNS(C)(=O)=O)cc1	4	1	0	1
CCOc1cc(C(=O)Nc2ccc3c(c2)OCO3)ccc1OC(F)F	9	23*	5	3
CC(NS(=O)(=O)c1ccc(Cl)cc1)C(=O)OCC(=O)Nc1ccc(N(C)C)cc1 (stereo not given)	0	-2	-7	2
CCCCC(C(=O)NC(=O)NCc1ccccc1)N1C(=O)c2ccccc2C1=O (stereo not given)	12	23*	2	1
CCOc1ccc(S(=O)(=O)N2CCN(C(=O)c3ccc(-n4cncn4)c([N+](=O)[O-])c3)CC2)cc1	2	1	-3	7
CCOC(=O)N1CCC2(CC1)NCCc1c2[nH]c2ccccc12	-3	25*	0	-1
COc1ccc(-n2c(-c3ccc(Cl)cc3)c[nH]c2=S)cc1	-4	1	3	24*
O=C(O)c1cc(-c2ccc(/C=C3\NC(=O)N(c4ccccc4)C3=O)o2)ccc1Cl	5	16	5	6
O=C(NN1C(=O)/C(=C\c2cccnc2)SC1=S)c1ccco1	10	47*	5	19
CCCCOc1ccc(S(=O)(=O)n2c(C)nc3ccccc32)cc1	0	43*	-3	2
COc1ccc(/C=C(/NC(=O)c2ccc(C)cc2)C(=O)N2CCCC2)cc1OC	3	1	1	-5
COc1ccc(C#Cc2cnc3c(c2)C(=O)N([C@H](C)CO)C[C@H](C)[C@@H](CN(C)C(=O)Nc2cccc(OC)c2)O3)cc1	5	19	-6	3
O=C(COC(=O)Cc1ccccc1[N+](=O)[O-])NCC1CCCCC1	8	3	-9	8
SMILES	MBD2 inh	UHRF1 MBD2 ctr	LEDGF integ inh	PRMT1 FP inh
Cc1cc(NC(=O)CSc2nc(-c3ccccc3Cl)nc3c2c(=O)n(C)c(=O)n3C)no1	7	23*	2	3
CCc1ccc(C2CC(=O)N3CN(c4ccccc4)CSC3=C2C#N)cc1 (stereo not given)	-1	1	0	19
COc1ccc(C(CC(=O)N2CCCC2)C(C)C)cc1 (stereo not given)	-3	-2	-3	1
CN1C(=O)c2cccc3c(S(N)(=O)=O)ccc1c23	-4	-1	-8	1
CCN(CCN(C)C)C(=O)C1CCN(S(=O)(=O)c2c(C)noc2/C=C/c2ccccc2F)CC1	2	0	-6	5
CCOc1ccc(-c2nn[nH]n2)cc1	2	3	3	3

Assay outcomes (PubChem)
